Measured values published in the supplement of paper PMC11150407.
Among all 2,100 compounds or so, about 180 (8.6%) showed an effect of 50% or more. For the sample, strong results were picked, then their nearest neighbours and some compounds at random.

system: MOLM1 and UCSD/AML1 (averaged); test: cell viability relative to DMSO control (POC); higher = less growth inhibition; conditions: 1 µM; 72 h
Method: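 Primary viability screen in the 3q26 EVI1-high AML cell lines MOLM1 and UCSD/AML1 (1.5e3 cells/well, 384-well), compounds at 1 uM for 72 h. ATP CellTiter-Glo read-out given as percent of viable cells over DMSO control (POC), averaged over duplicates. DMSO was the negative control and 5 uM etoposide the positive control. This mapping covers the MicroSource Spectrum and Selleck anticancer libraries (drug names).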

SMILES | cell viability
C/C(=C\c1csc(C)n1)[C@@H]1C[C@@H]2O[C@@H]2CCC[C@H](C)[C@H](O)[C@@H](C)C(=O)C(C)(C)[C@@H](O)CC(=O)O1 [Epothilone A] | 18.5%
CC[C@@H](C)C(=O)O[C@H]1[C@H](O)[C@H]2[C@@H](CN3C[C@@H](C)CC[C@H]3[C@@]2(C)O)[C@@H]2C[C@]34O[C@]5(O)[C@@H](OC(=O)[C@@](C)(O)CC)CC[C@@]3(C)[C@@H]5[C@@H](OC(C)=O)[C@@H](OC(C)=O)[C@H]4[C@@]21O | 89.1%
C[C@]12CCC(=O)C=C1C=C[C@@H]1[C@@H]2CC[C@@]2(C)[C@H]1CC[C@@]2(O)CCC(=O)O | 111%
Cc1ccc(O)cc1.Cc1cccc(O)c1.Cc1ccccc1O | 98.6%
C/C(=C\c1csc(C)n1)[C@@H]1C[C@@H]2O[C@]2(C)CCC[C@H](C)[C@H](O)[C@@H](C)C(=O)C(C)(C)[C@@H](O)CC(=O)O1 [Epothilone B (EPO906)] | 13.4%
O=c1ccc2c(O)c3ccoc3cc2o1 | 91.2%
CC(C)=CCCC1(C)C=Cc2c(O)c3c(c(CC=C(C)C)c2O1)OC12C(CC4CC1C(C)(C)OC2(C/C=C(/C)C(=O)O)C4O)C3=O (stereo unspecified) | 94.1%
O=[N+]([O-])O[C@@H]1CO[C@H]2[C@@H]1OC[C@@H]2O | 98.1%
C[C@@H](N)[C@@H](O)c1ccccc1 | 106%
CN[C@@H](C)[C@@H](O)c1ccccc1 | 105%
COc1cc2c(cc1OC)[C@@H]1C(=O)c3ccc4c(c3O[C@@H]1CO2)CC(C(C)C)O4 (stereo partly specified) | 77.8%
C[C@]12CC[C@H]3[C@@H](CC[C@]4(O)C[C@@H](O)CC[C@]34C=O)[C@@]1(O)CC[C@@H]2C1=CC(=O)OC1 | 3.15%
CC1(C)C2C[C@@H](O)[C@]3(C)C(CC[C@@]4(C)[C@H](c5ccoc5)OC(=O)[C@H]5O[C@]543)[C@@]2(C)[C@@H](O)C[C@H]1O (stereo partly specified) | 106%
CC(=O)O[C@H]1[C@H]2[C@@H](OC(=O)Cc3ccccc3)[C@@H](C)C[C@]2(OC(C)=O)C(=O)/C(C)=C/[C@@H]2[C@H](CC[C@@]13CO3)C2(C)C | 96.8%
O=C(O)CC[N+](=O)[O-] [BOVINOCIDIN (3-nitropropionic acid)] | 94.6%
CCCCCCCCCc1ccc(O)cc1 | 105%
COc1c2c(cc3c1OCO3)CCN(C)C2 | 119%
COc1cc2c(cc1-c1cc3cc4ccoc4cc3oc1=O)OCO2 | 99.4%
C[C@]12CC[C@H]3[C@@H](CCC4=CC(=O)CC[C@@]43C)[C@@H]1CC[C@@H]2O | 103%
CC1CC(Cl)CCC1C(=O)OC(C)(C)C (stereo unspecified) | 102%
CC(C)=CCC[C@]1(C)C=Cc2c(O)c3c(c(CC=C(C)C)c2O1)O[C@]12C(=C[C@@H]4C[C@H]1C(C)(C)O[C@@]2(C/C=C(/C)C(=O)O)C4=O)C3=O | 1.06%
